Experimental data taken from PubChem BioAssay (NCATS).
Where “and” joins values, the source holds several entries; their conditions need not be identical. Identical values can stand only once. Calls of active or inactive are those of the source. How the calls were made is not given here.

molecular target: Nuclear receptor subfamily 1 group I member 2 (Rattus norvegicus) (UniProt Q9R1A7); assay: qHTS assay for small molecule activators of the rat pregnane X receptor (rPXR) signaling pathway (AID 651751); conditions: rPXR reporter cells, luciferase (One-Glo), 24 h; further: 0% is about no effect
Sequence (Q9R1A7 whole entry, looked up): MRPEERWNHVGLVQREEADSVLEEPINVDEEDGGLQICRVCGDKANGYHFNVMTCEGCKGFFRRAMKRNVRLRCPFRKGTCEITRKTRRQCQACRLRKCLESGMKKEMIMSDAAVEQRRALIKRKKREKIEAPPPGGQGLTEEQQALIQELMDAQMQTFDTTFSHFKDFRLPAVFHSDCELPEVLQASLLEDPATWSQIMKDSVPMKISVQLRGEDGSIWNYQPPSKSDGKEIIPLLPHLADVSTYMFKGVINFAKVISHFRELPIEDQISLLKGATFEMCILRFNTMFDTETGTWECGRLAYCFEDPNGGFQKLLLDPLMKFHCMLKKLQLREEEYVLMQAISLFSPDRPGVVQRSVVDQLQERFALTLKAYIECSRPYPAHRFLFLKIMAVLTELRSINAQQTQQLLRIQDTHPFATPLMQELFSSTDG

SMILES	max response
C=CC(=O)NCNC(=O)C=C	1.16% (inactive) and 0.492% (inactive)
O=C(O)C(Cl)Cl	4.19% (inactive) and -3.77% (inactive)
CCOCCOC(C)=O	-2.9% (inactive)
Nc1c(Cl)c(Cl)c(Cl)c(Cl)c1Cl	0.456% (inactive)
Clc1cnc(Oc2ccc(Oc3ncc(Cl)cc3Cl)cc2)c(Cl)c1	9.03% (inactive)
Cc1cc(O)ccc1Cl	-6.09% (inactive)
C1CCC(NC2CCCCC2)CC1	-4% (inactive) and -4.51% (inactive) and -0.383% (inactive)
O=C(O)c1cc(Oc2ccc(C(F)(F)F)cc2Cl)ccc1[N+](=O)[O-]	2.53% (inactive)
O=[N+]([O-])c1c(Cl)c(Cl)cc(Cl)c1Cl	3.25% (inactive)
O=C(O)CCCOc1ccc(Cl)cc1Cl	8.43% (inactive)
O=S(=O)(O)C(F)(F)C(F)(F)C(F)(F)C(F)(F)C(F)(F)C(F)(F)C(F)(F)C(F)(F)F	2.44% (inactive) and 1.44% (inactive)
COc1nn(CSP(=S)(OC)OC)c(=O)s1	-6.79% (inactive)
Nc1ccc([N+](=O)[O-])cc1	-0.553% (inactive)
O=[N+]([O-])/N=C1\NCCN1Cc1ccc(Cl)nc1	4.35% (inactive)
Nc1ccc(Cl)cc1	3.79% (inactive)
O=C(O)COc1ccccc1	-3.8% (inactive)
CS(=O)(=O)c1ccc(C(=O)C2C(=O)CCCC2=O)c([N+](=O)[O-])c1	1.13% (inactive)
c1cc2ccc3cccc4ccc(c1)c2c34	6.39% (inactive) and 2.28% (inactive)
OCCCBr	-2.6% (inactive)
